Results as given in the supplement of paper PMC10338343.
± gives the standard deviation.

These sequences were tested on EfPiwi piRISC loaded with L1MC piRNA (26 nt) (assay: pre-steady-state target cleavage rate (min^-1); auxiliary factor: 500 nM Ephydatia muelleri Gtsf1; guide: L1MC piRNA 5'p-UAACUAAAUACUAUGCAAGCUGUAGG; MIWI and MILI are mouse PIWI proteins and EfPiwi is from a freshwater sponge; tags in brackets are library labels; higher = faster piRNA-guided slicing of the target).
In short: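 In this Cleave-'n-Seq assay, uncleaved targets were sequenced and normalised to depth and to weakly complementary targets. They came from a transcribed, DNA-blocked target RNA library […] mixed with 1 nM active affinity-purified piRISC carrying one synthetic guide, with or without 500 nM GTSF1 partner protein, in HEPES–potassium acetate buffer at 33 °C for 0–8 or 0–960 min. After three trials were pooled and k3 was capped at 0.0001 min^-1, the pre-steady-state cleavage rate was obtained from a burst-and-steady-state fit.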

Row | Sequence | pre-steady-state target cleavage rate
1 | UCCUCCUACUCCUUGCAUAGUAUUUAGUAA | 0.00518 ± 0.0033
2 | UCCUCCUACAGCUAGCAUUGUAUUUAGUUA | 0.0127 ± 0.0042
3 | UCCUCCUACAGCUUGCAUAGUAUCUAGUUA | 0.00718 ± 0.0032
4 | UCCUGGAACAGCUUGCAUAGUACUUAGUUA | 0.0218 ± 0.0069
5 | UCCUGGAUGAGCAUGCAAAGUAUUUAGUUA | 0.00414 ± 0.0036
6 | UCCUGGAUGUGCUUGCAUAGUAUGUUAGUUA | 0.00406 ± 0.0038
7 | UCCUGGAUCAGCUGUGCAUAGUAUUUAGUUA | 0.0791 ± 0.016
8 | UCCUGCUACAGCUUGCAUAGUAAUUAGUUA | 0.0061 ± 0.0022
9 | UCCUGGAUGUCGCUGCAUAGUAUUUAGUUA | 0.00471 ± 0.0025
10 | UCCUGCUACACCUUGCAUAGUAUUUAGUAA | 0.00559 ± 0.0032
11 | UCCUCGUACAGCUUGCAUAGUAUUUAGUAA | 0.00794 ± 0.0029
12 | UCCUGCUACAGCAUGCAUAGUAUUUAGUAA | 0.00673 ± 0.0029
13 | UCCUCCUACAGCUUGUCAUAGUAUUUAGUUA | 0.0546 ± 0.016
14 | UCCUGGUAGAGCUUGCAUAGUAUAUAGUUA | 0.0131 ± 0.0051
15 | UCCUGCAACAGCUUGGAUAGUAUUUAGUUA | 0.0256 ± 0.0066
16 | UCCUGGAUCAGCAUGCAUAGUUUUUAGUUA | 0.00291 ± 0.0027
17 | UCCUGCUACACCUUGCAUUGUAUUUAGUUA | 0.00323 ± 0.0025
18 | UCCUGCUACAGCUUGGAAAGUAUUUAGUUA | 0.0208 ± 0.0042
19 | UCCUCCUACAGCUAGCAUACUAUUUAGUUA | 0.00634 ± 0.002
20 | UCCUGGAUCAGCUUGCAGAGUAUUUAGUUA | 0.00715 ± 0.0022

Row | Sequence | pre-steady-state target cleavage rate
21 | UCCUGGAAGAGCUUGCAUAGUAUUUUGUUA | 0.00497 ± 0.0026
22 | UCCUCCUACAGCUUGCAGAGUAUUUAGUUA | 0.0095 ± 0.0025
23 | UCCUCCUACAGGUAGCAUAGUAUUUAGUUA | 0.0265 ± 0.006
24 | UCCUGGAUCAGCUUGCAUAGUAUUUAGGUA | 0.00436 ± 0.002
25 | UCCUGGUAGAGCAUGCAUAGUAUUUAGUUA | 0.0134 ± 0.004
26 | UCCUGGUACCAGCUUGCAUAGUAUUUAGUUA | 0.0109 ± 0.0044
27 | UCCUGGUACACCUUGCUUAGUAUUUAGUUA | 0.00384 ± 0.0027
28 | UCCUCCUAGUCCUUGCAUAGUAUUUAGUAA | 0.00549 ± 0.0034
29 | UCCUCGAACAGCUUGCAUAGUAUUUAGUAA | 0.0173 ± 0.0064
30 | UCCUGGAUGUGCAUUGCAUAGUAUUUAGUUA | 0.0129 ± 0.0042
31 | UCCUGCUUCAGCUUGCAUACUAUUUAGUUA | 0.00801 ± 0.0025
32 | UCCUGCUACAGCUUGCAGAGUAUUUAGUUA | 0.006 ± 0.0022
33 | UCCUGGAUGAGCUAGCAUAGUAUUUAGUUA | 0.00597 ± 0.002
34 | UCCUGGUACAGCUUGCGUAGUAUUUAGUUA | 0.0273 ± 0.0095
35 | UCCUCCUUCACCUUGCAUAGUAUUUAGUUA | 0.0605 ± 0.021
36 | UCCUGGAUCAGGUUGCUUAGUAUUUAGUUA | 0.00555 ± 0.0024
37 | UCCUGGUACAGCUUGCAUAGUAUUUAGUUC [g2:g24:cont:t1C] | 0.0096 ± 0.0039
38 | UCCUGGAUGUGGUUGCAUAGUUUUUAGUUA | 0.00827 ± 0.0052
39 | UCCUCCUACAGCUUGCAUGUAUUUAGUUA | 0.00924 ± 0.0046
40 | UCCUGGUUCAGCUUGCAUAGUAUUUAGUUA | 0.0765 ± 0.018
